The values below come from PubChem BioAssay.

Each structure is given as a SMILES string. Where “and” joins values, the source holds several entries; their conditions need not be identical. Identical values can stand only once. Calls of active or inactive are those of the source.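 How the source made its calls, unless noted: active means thallium flux through the channel raised or lowered by more than 3 SD from vehicle-only wells, actives on both sides; inactive means the rest.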 Positions of bridges follow the written chain, without caps; N, C: chain ends. Non-standard residues stand in square brackets, D forms with d. Residues, ends and D or L forms follow the SMILES beside them. hArg = N=C(N)NCCCC[C@H](N)C(=O)O; Mpa = O=C(O)CCS

Experiment [1] in a line: Wnt pathway potentiators raising nuclear beta-catenin – imaging, WNT3A-conditioned medium, mouse C2C12, NPC library, primary screen (AID 1117326; in the data active means nuclear beta-catenin stimulation mostly above about 4.2%, no sharp cut-off; inactive means mostly below about 10%). Particulars: stronger effect = higher value.
Experiment [2] can be described thus: stimulators of insulin release from INS-1E, primary screen, cell-based, 5 mM glucose, NPC library (AID 1117329;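 active means compound raises insulin release from rat beta cells at 5 mM glucose, no numeric limit stated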). To be noted: rat INS-1E insulin secretion, at 10 µM, stronger effect = higher value.
Experiment [3] is described as follows: growth inhibition of GSK3B-pretreated HCT116 cells – cell-based, CellTiter-Glo, 0.2 to 20 µM (AID 1117336;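 active means compounds lowering colon cancer cell viability after pretreatment blocking the GSK3B kinase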). To be noted: HCT116 viability after GSK3B inhibitor, at 20 µM, stronger effect = higher value.
A short description of experiment [4]: inhibition of endothelial tube formation, primary screen, imaging, VEGF stimulated, CD31 staining, tube area, NPC library (AID 1117340;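 active means compound that reduces growth-factor-driven endothelial tube area in a mixed cell culture, no cutoff stated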). Particulars: VEGF-stimulated ADSC/ECFC co-culture, at 10 µM, stronger effect = higher value.
Experiment [5] is described as follows: GLP1 release stimulators, primary, NCI-H716, NPC library (AID 1117341;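 active means compound raises GLP1 secretion from the human gut endocrine cells, with no numeric limit stated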). Particulars: NCI-H716 cells, at 10 µM, stronger effect = higher value.
Experiment [6] is described as follows: HCT116 colon cancer cell growth inhibition, primary screen, CellTiter-Glo luminescence, NPC library (AID 1117342;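 active means compounds that lower survival of HCT116 colon cancer cells in the luminescence readout, no numeric limit stated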). To be noted: at 20 µM (top of the series). For orientation: Cellular ATP, detected with luciferase, serves as a proxy for viable cell number.
The nature of experiment [7]: reduced SW480 viability measured with CellTiter-Glo, NPC library, primary (AID 1117343;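 active means compounds that lower viability of the colon cancer cells in the luminescence readout, with no numeric limit stated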). Particulars: CellTiter-Glo luminescence; at 20 µM (top of the series).
Experiment [8] is described as follows: NPC library primary testing for decreased DLD-1 cell viability via CellTiter-Glo (AID 1117346;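 active means compounds that lower survival of DLD-1 colon cancer cells in the luminescence readout, no cutoff given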). To be noted: DLD-1 viability, CellTiter-Glo luminescence; at 20 µM (top of the series).
The target of experiment [9] is 6-phosphogluconate dehydrogenase, decarboxylating (Homo sapiens) (UniProt P52209). As to the kind of experiment: inhibition of human phosphogluconate dehydrogenase – biochemical, recombinant enzyme, NADPH absorbance, primary screen (AID 1159550;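 active means at least 20% inhibition of 6-phosphogluconate dehydrogenase activity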). Particulars: recombinant 6PGD, NADPH absorbance 341 nm; at 10 µM; stronger effect = higher value.
Chain of 6-phosphogluconate dehydrogenase, decarboxylating (Homo sapiens) (P52209 whole entry, looked up): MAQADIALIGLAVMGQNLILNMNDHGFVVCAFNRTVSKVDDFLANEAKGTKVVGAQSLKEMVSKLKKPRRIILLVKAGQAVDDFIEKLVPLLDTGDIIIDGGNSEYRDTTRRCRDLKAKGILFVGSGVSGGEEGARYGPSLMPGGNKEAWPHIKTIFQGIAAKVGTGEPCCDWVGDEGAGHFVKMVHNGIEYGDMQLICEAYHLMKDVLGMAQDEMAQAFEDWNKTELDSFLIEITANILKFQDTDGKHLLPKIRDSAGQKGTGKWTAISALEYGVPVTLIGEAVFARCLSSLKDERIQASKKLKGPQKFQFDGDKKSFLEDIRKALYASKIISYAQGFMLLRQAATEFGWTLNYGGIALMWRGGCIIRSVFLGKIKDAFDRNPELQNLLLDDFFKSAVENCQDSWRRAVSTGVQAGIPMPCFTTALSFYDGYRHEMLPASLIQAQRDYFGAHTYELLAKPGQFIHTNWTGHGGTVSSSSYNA
The nature of experiment [10]: modulation of C. elegans fzo-1 (AID 1259413; call rule not given here;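 further: fzo-1 mutant C. elegans worms in liquid wells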). To be noted: C. elegans fzo-1 modulator screen, mean read-out; stronger effect = higher value.
Experiment [11] can be described thus: EMT-state selective cytotoxicity in co-culture – imaging, PC-3E GFP, TEM4-18 mCherry, primary screen (AID 1345086;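 active means compounds killing one labelled cell type while sparing the other, by normalised counts and ratio limits, not self-fluorescent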;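 on all read-outs here: cells exposed to compound for 72 h before imaging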;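 on red/green cell ratio (normalised): normalised mesenchymal count divided by normalised epithelial count so high means epithelial killing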). Particulars: PC-3E GFP / TEM4-18 mCherry co-culture, imaging cell counts, at 1 µM; for red/green cell ratio (normalised): actives lie on both sides, counts scaled to control wells, 1 = unselective.
The nature of experiment [12]: MELAS cybrid and Rieske KO viability enhancers – cell-based, MELAS cybrids, Rieske KO mouse fibroblasts, CellTiter-Glo, primary screen (AID 1508586;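 active means mean z-score across replicates of 1.96 or higher in either the MELAS or the Rieske mutant cell line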;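 further: z relative to plate mean and SD of compound and empty wells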). Particulars: low glucose.
Experiment [13] concerns the target NAD(+) hydrolase SARM1 (Homo sapiens) (UniProt Q6SZW1). As to the kind of experiment: blocking NAD cleavage by SARM1 SAM-TIR – cell lysate, NAD-Glo luminescence (AID 1508614;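 active means compound whose remaining NAD level is above about 45 nM, limit read from the data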). To be noted: SAM-TIR HEK293T lysate NADase, at 1 µM, stronger effect = higher value.
Experiment [14] deals with Mitogen-activated protein kinase 7 (Homo sapiens) (UniProt Q13164). As to the kind of experiment: Gal4-ERK5 driven luciferase induction – cell-based, HTS, primary screen (AID 1508626;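 active means luciferase signal above three times the same-plate solvent-only control wells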;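 further: luciferase driven by Gal4-ERK5 fusion binding five Gal4 sites before minimal TATA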). To be noted: HeLa Gal4-ERK5 transactivation, 18 h, at 5 µM, stronger effect = higher value.
Chain of Mitogen-activated protein kinase 7 (Homo sapiens) (Q13164 whole entry, looked up, the tested form may be a part): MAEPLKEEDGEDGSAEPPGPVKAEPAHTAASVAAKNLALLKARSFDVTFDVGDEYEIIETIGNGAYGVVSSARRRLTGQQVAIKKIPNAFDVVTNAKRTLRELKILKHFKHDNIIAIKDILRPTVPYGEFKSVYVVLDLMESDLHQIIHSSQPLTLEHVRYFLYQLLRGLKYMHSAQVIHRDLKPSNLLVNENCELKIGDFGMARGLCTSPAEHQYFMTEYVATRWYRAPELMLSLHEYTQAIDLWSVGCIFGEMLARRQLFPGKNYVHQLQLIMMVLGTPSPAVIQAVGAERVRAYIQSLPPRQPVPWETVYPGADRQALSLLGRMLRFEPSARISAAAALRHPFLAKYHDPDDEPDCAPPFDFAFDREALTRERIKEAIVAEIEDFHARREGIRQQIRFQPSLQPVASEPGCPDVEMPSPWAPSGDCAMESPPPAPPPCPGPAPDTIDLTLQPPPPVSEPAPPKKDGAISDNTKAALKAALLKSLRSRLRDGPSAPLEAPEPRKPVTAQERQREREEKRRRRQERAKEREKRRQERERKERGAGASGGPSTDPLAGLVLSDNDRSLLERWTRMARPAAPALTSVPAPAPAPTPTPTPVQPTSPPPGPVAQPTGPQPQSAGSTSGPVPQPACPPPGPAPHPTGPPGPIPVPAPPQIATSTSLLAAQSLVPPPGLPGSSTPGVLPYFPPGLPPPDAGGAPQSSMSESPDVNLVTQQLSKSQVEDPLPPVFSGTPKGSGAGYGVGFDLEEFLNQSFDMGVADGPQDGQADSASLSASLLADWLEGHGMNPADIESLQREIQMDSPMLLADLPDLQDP
A further experiment relates to F380Y. As to the kind of experiment: BK channel mutant inhibitors and activators – cell-based, U2OS BacMam, thallium flux, beta subunits, selectivity assay, profiling panel (AID 1259406).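 Further: initial slope of Thallos dye fluorescence rise after thallium is added; log ratio against the mean of 0.3% DMSO vehicle wells on the same plate.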 To be noted: U2OS BacMam BK variants, at 30 µM.
In another experiment the test system is F380Y/beta1. Described as above. Particulars: U2OS BacMam BK variants, at 30 µM.
In a further experiment the test system is F380Y/beta2Delta. The description is as above. Particulars: U2OS BacMam BK variants, at 30 µM.
In a further experiment the test system is F380Y/beta4. The description is as above. Particulars: U2OS BacMam BK variants, at 30 µM.
The target in experiment [15] is Calcium-activated potassium channel subunit alpha-1 (Homo sapiens) + Leucine-rich repeat-containing protein 26 (Homo sapiens) (UniProt Q12791+Q2I0M4). The description is as above. Particulars: U2OS BacMam BK variants, F380Y/Slo1WT/gamma1, at 30 µM.
Chain of Calcium-activated potassium channel subunit alpha-1 (Homo sapiens) + Leucine-rich repeat-containing protein 26 (Homo sapiens) (Q2I0M4 whole entry, looked up, one chain of several): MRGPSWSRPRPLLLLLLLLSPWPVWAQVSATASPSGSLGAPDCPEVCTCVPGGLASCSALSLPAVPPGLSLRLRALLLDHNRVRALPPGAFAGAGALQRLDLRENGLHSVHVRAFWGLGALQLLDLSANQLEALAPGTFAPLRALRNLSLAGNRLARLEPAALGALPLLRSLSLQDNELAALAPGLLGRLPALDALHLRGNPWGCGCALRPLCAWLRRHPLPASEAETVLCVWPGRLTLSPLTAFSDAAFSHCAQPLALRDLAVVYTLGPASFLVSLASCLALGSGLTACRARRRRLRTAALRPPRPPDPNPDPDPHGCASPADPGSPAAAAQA
Where [16] appears, read: measured here: epithelial PC-3E GFP cell survival.
Where [17] appears, read: measured here: mesenchymal TEM4-18 mCherry cell survival.
Where [18] appears, read: MELAS cybrid survival, CellTiter-Glo 48 h, stronger effect = higher value.
Where [19] appears, read: Rieske KO mouse fibroblast survival, CellTiter-Glo 72 h.

Chain of NAD(+) hydrolase SARM1 (Homo sapiens) (Q6SZW1 whole entry, looked up, the tested form may be a part): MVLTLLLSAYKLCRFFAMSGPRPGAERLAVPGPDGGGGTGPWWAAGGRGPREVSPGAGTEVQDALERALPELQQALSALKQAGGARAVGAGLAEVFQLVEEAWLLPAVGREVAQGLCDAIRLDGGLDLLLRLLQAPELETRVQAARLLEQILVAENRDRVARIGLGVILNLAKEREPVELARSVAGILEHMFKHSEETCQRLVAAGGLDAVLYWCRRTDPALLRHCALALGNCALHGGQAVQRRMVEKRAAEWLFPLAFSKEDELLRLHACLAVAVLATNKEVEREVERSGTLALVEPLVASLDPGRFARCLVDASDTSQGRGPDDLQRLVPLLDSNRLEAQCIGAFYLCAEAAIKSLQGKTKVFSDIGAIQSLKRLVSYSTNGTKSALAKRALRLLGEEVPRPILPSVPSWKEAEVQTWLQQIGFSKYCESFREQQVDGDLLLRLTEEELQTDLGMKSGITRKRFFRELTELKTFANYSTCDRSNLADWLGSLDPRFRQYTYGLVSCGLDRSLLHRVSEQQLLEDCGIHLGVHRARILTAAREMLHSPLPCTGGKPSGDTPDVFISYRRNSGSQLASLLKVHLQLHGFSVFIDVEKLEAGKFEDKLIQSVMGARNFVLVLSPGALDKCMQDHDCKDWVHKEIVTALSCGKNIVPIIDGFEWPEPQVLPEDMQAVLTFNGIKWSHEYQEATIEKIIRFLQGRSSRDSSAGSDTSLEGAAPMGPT

For `COc1ccc2nc(SCc3ncc(C)c(OC)c3C)[nH]c2c1`, the nuclear beta-catenin stimulation is 1.9% (inactive) in experiment [1] (at 10 µM) and 0.8% in [1] (stimulation, at 2 µM). Also, the insulin secretion stimulation in experiment [2] was 3.1% (inactive). Moreover, the viability decrease in experiment [3] is 1% (inactive). Moreover, in experiment [4], the tube area decrease is 24.8% (inactive). Besides, the GLP1 secretion stimulation in [5] is 1.6% (inactive). Besides, the inhibition of viability in experiment [6] is 26.8% (inactive). Also, the results for the viability decrease (inhibition) in experiment [7] and in experiment [8] were -12.2% (inactive) and -6.1% (inactive), respectively.

For `Cc1c(C)n(Cc2ccccc2)c2ccc(C(=O)OCCN(C)C)cc12`, the nuclear beta-catenin stimulation in [1] (at 10 µM) was 12.1% (inactive); in experiment [1] (stimulation, at 2 µM) it was -0.2%. Besides, in experiment [2], the insulin secretion stimulation is 79.2% (active). The viability decrease in [3] is 90.9% (active). In addition, the tube area decrease in experiment [4] is 29.5% (inactive). Besides, the GLP1 secretion stimulation in [5] was 10.7% (inactive). Besides, the inhibition of viability in experiment [6] was 98.9% (active). In addition, the results for the viability decrease (inhibition) in experiment [7] and in [8] were 88.7% (active) and 95% (active), respectively.

Regarding `CC(C)NCC(O)c1ccc(O)c(O)c1` (stereo not drawn), the nuclear beta-catenin stimulation was -0.3% (inactive) in [1] (at 10 µM) and 1.9% in experiment [1] (stimulation, at 2 µM). Further, in experiment [2], the insulin secretion stimulation is 1.4% (inactive). Moreover, the viability decrease in experiment [3] is 54.1% (active). The tube area decrease in [4] is -8.1% (inactive). In experiment [5], the GLP1 secretion stimulation is 6.8% (inactive). In addition, in [6], the inhibition of viability is 33.2% (inactive). The viability decrease (inhibition) in experiment [7] was 28.5% (inactive); in [8], 23.6% (inactive). Further, the inhibition in experiment [9] is -1.67% (inactive). Also, the mean signal in [10] was 227 (inactive). Moreover, in [11], the red/green cell ratio (normalised) was 1.26 (inactive). Also, the normalised cell number in experiment [11] (setting [16]) is 1.07; in [11] (setting [17]), 1.35. Also, the z-score in experiment [12] (setting [18]) was -0.378 (inactive) and -0.294 (inactive); in [12] (setting [19]), 0.858 and -1.25. The remaining NAD in experiment [13] was 10 nM (inactive). Besides, in [14], the luciferase signal was 60 AU (inactive). Moreover, the log fold change Tl+ flux was 0.0351 (inactive) in the experiment with F380Y; 0.0171 (inactive) with F380Y/beta1; 0.061 (inactive) in the experiment with F380Y/beta2Delta; 0.0647 (inactive) with F380Y/beta4; -0.00786 (inactive) in experiment [15].

Take `NC(=O)[C@@H]1CSSCCC(=O)N[C@@H](CCCCN=C(N)N)C(=O)NCC(=O)N[C@@H](CC(=O)O)C(=O)N[C@@H](Cc2c[nH]c3ccccc23)C(=O)N2CCC[C@H]2C(=O)N1` ([Mpa][hArg]GDWPC-NH2; disulfide 1-7): the nuclear beta-catenin stimulation in [1] (at 10 µM) is 3.6% (inactive); in experiment [1] (stimulation, at 2 µM), 5.8%. For the same molecule, the insulin secretion stimulation in experiment [2] is 3.95% (inactive). The viability decrease in experiment [3] is 19.6% (inactive). Further, in experiment [4], the tube area decrease was 79.4% (active). Also, the GLP1 secretion stimulation in experiment [5] is -2.7% (inactive). For the same molecule, the inhibition of viability in experiment [6] is 9.3% (inactive). Further, the values for the viability decrease (inhibition) in experiment [7] and in experiment [8] were 0.7% (inactive) and 0.2% (inactive), respectively.

For `Nc1nc2c(ncn2COCCO)c(=O)[nH]1`, the nuclear beta-catenin stimulation in [1] (at 10 µM) was 3% (inactive); in [1] (stimulation, at 2 µM) it was -1%. In addition, the insulin secretion stimulation in experiment [2] is 0.5% (inactive). For the same molecule, the viability decrease in experiment [3] was -0.3% (inactive). Also, the tube area decrease in [4] is 8.6% (inactive). Further, the GLP1 secretion stimulation in [5] was -0.5% (inactive). In addition, in experiment [6], the inhibition of viability was -3.47% (inactive). Besides, the viability decrease (inhibition) was 23.2% (inactive) in [7] and -16.2% (inactive) in [8]. For the same molecule, the inhibition in experiment [9] is 18.2% (inactive). The mean signal in [10] is 281 (inactive). Besides, the red/green cell ratio (normalised) in experiment [11] was 1.25 (inactive). Also, the normalised cell number in experiment [11] (setting [16]) was 1.01; in experiment [11] (setting [17]) it was 1.26. The z-score in experiment [12] (setting [18]) is -0.252 (inactive) and -0.378 (inactive) and 0.479; in experiment [12] (setting [19]), 0.554 and 0.269 and 2.37. For the same molecule, the remaining NAD in experiment [13] was 10 nM (inactive). The luciferase signal in [14] was 40 AU (inactive). The log fold change Tl+ flux is 0.00551 (inactive) in the experiment with F380Y; -0.0568 (inactive) with F380Y/beta1; 0.0127 (inactive) in the experiment on F380Y/beta2Delta; -0.0606 (inactive) in the experiment on F380Y/beta4; -0.0276 (inactive) in experiment [15].

What is called inhibition is the relative decrease from the control value, in per cent.
